Rows were chosen to be rich in hits. Some 3.5% of all compounds tested hit in one or more screens of this group.
GPR151 ag: activators of human GPR151, primary screen, cell-based, PathHunter beta-arrestin, luminescence | G-protein coupled receptor 151 (Homo sapiens), Q8TDV0 | PathHunter beta-arrestin GPR151 cells | activation, % at 11.2 µM | 1% of 650,000 active; in the data active means activation above about 4.9%;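 further: 0% = median of compound wells and 100% = cells with positive control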
Target sequence (Q8TDV0 whole entry, looked up): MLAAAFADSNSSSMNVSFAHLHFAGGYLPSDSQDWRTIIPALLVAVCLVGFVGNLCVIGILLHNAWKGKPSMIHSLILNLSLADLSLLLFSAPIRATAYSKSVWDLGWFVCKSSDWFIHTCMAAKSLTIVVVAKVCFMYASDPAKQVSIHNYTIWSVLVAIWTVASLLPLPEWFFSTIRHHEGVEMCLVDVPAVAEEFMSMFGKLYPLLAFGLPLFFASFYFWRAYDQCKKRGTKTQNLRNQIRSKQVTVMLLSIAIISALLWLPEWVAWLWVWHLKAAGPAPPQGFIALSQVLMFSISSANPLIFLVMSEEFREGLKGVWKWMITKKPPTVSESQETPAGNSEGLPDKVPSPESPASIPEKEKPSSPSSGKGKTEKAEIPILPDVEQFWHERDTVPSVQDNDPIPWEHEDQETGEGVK
FBW7 activator: FBW7 E3 ligase activators, primary screen, biochemical, AlphaScreen, human | F-box/WD repeat-containing protein 7 (Homo sapiens), Q969H0 | AlphaScreen FBW7–phospho-cyclin E peptide binding, activator screen | normalized activity (activation), % at 26.1 µM | 0.13% of 650,000 active; in the data active means normalized activity above about 1.9%;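 further: purified mutant Fbw7 with reduced substrate affinity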
MITF primary: MITF inhibitors, primary screen, biochemical, AlphaScreen, human. 0.91% of 650,000 active. AlphaScreen MITF homodimerization, bead proximity signal. inhibition, % at 2.6 µM; in the data active means inhibition above about 50%;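 further: 0% = vehicle wells with protein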
TEAD-YAP inh: TEAD-YAP interaction inhibition, primary screen, TEAD-YAP interaction inhibitor project, luminescence, HEK-TIYL cells; TEAD-Gal4/YAP UAS-luciferase luminescence; inhibition, % at 9.12 µM; 1.4% of 640,000 active; AID 1259422, 2018; in the data active means inhibition above about 32%;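 further: 0% = median of test compound wells and 100% = reference inhibitor wells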
Starred values were filed as active, the others as inactive; ! = not confirmed by another sample.

SMILES	GPR151 ag	FBW7 activator	MITF primary	TEAD-YAP inh
CCN(CC)CCn1c2ccccc2c2nc3ccccc3nc21	-1.0	0.4	1.8	76.0*
COc1ccc(C2CC(=O)c3c([nH]c(C(=O)OCCOC(C)C)c3C)C2)cc1OC (stereo unspecified)	0.7	0.2	9.6	32.0*
CC(=O)n1c2c(c3ccccc31)OC(N)=C(C#N)C2c1cc(Br)ccc1F (stereo unspecified)	0.1	0.1	1.6	60.7*
CCS(=O)(=O)C1=NN2C(=N)/C(=C\c3ccc([N+](=O)[O-])o3)C(=O)N=C2S1	-0.4	-0.7	93.0*	3.3
CN(C)CCOc1cc(-c2cn[nH]c2)ccc1NC(=O)C(O)c1ccc(Cl)cc1 (stereo unspecified)	-0.6	-0.1	15.4	-4.8
O=[N+]([O-])c1ccc(CCc2ccc([N+](=O)[O-])cc2S(=O)(=O)O)c(S(=O)(=O)O)c1	1.3	0.0	7.4	3.1
CC(=O)c1c(C)[nH]c(C(=O)OCC(=O)Nc2ccc(F)c(Cl)c2)c1C	3.0	0.4	-8.1	34.7*
COCC(=O)Nc1ccccc1C(C)C	4.7	0.2	9.4	2.0
Cc1ccc(CN2CCN(C3C4CC5CC(C4)CC3C5)CC2CCO)o1 (stereo unspecified)	-1.0	-0.2	-12.8	7.5
CC(=O)c1ccc(NC(=O)c2ccccc2NS(=O)(=O)c2ccc(C)cc2)cc1	1.6	-0.1	-1.2	14.4
COc1cccc(-c2nnc(SCC(=O)Nc3ccccc3OC)n2-n2cccc2)c1	-0.6	-0.3	2.3	50.0*
CCC(=O)N1c2ccc(S(=O)(=O)N3CCN(c4ccccc4)CC3)cc2CC1C (stereo unspecified)	-0.4	0.2	15.5	1.0
Cc1c(N=C2C(=O)N(CC(=O)O)c3ccccc32)c(=O)n(-c2ccccc2)n1C	-1.0	2.3*	4.7	7.5
Cc1ccccc1-n1nc2c(c1NC(=O)c1cc([N+](=O)[O-])ccc1Cl)CSC2	-0.1	-0.1	11.0	74.3*
COc1ccccc1-n1c(SCC(=O)Nc2ccccc2F)nnc1-c1cccnc1	-0.7	0.4	-4.7	58.3*
Cc1nnsc1C(=O)N1CCC(c2ccccc2)C1 (stereo unspecified)	-0.6	-0.1	12.9	-3.6
Nc1c2ccccc2nc2ccccc12 (tested in a mixture with another compound)	-0.7	0.2	-2.1	71.0*
CCCCNC(=O)CCn1nc(-c2ccccc2)c2ccccc2c1=O	0.1	-0.1	3.0	-2.6
COc1ccc2cc3[n+](cc2c1OC)CCc1cc2c(cc1-3)OCO2	0.0	-0.2	2.4	56.1*!
O=C(Nc1cccc(O)c1)c1scc2c1CCCC2	-3.7	-0.2	-8.2	78.9*
Cc1ccc(Nc2cc(C)nn2-c2nc(C)cc(C)n2)cc1	-0.2	-0.1	1.9	11.2
Nc1ccc(S(=O)(=O)NCc2ccncc2)cc1	-0.5	0.6	-7.6	1.2
CO[C@H]1[C@H](NC(=O)c2ccccn2)c2ccccc2C12CCN(C(=O)c1cscn1)CC2	0.2	0.9	11.9	-25.3
COC(=O)c1c(C)oc2ccc(NS(=O)(=O)c3cc(C)ccc3C)cc12	1.3	-0.1	-4.1	30.8
Cc1ccc(-c2noc(-c3ccc(O)cc3)n2)cc1	-9.0	0.5	2.5	74.0*
SMILES	GPR151 ag	FBW7 activator	MITF primary	TEAD-YAP inh
COc1cccc(CN2CCC(C(=O)N3CCc4ccccc4C3)CC2)c1O	1.1	0.7	50.7*	1.0
Cc1ccc(C(=O)c2cc([N+](=O)[O-])ccc2N2CCOCC2)c(C)c1	-1.4	0.1	14.6	62.4*
CN1C(=O)C(O)(CC(=O)c2ccc3c4c(cccc24)CC3)c2ccccc21 (stereo unspecified)	-0.4	0.1	8.7	3.1
Nc1ncnc(N/N=C/c2cccnc2)c1[N+](=O)[O-]	-3.1	-0.5	-1.0	20.0
COc1ccc2sc(/C=C(\C)SC)[n+](CCCS(=O)(=O)O)c2c1	1.7	0.1	8.1	-1.4
CCS(=O)(=O)N1CCN(Cc2ccc(OC)cc2)CC1	0.2	-0.1	37.6	5.6
Cc1csc(NC(=O)CCc2c(C)nc3cc(-c4ccccc4)nn3c2C)n1	-0.5	1.4	1.2	37.5*
Cc1onc(-c2c(Cl)cccc2Cl)c1C(=O)N1CC(C)OC(C)C1 (stereo unspecified)	0.2	0.7	10.8	9.9
OCCN1CCN(c2cc(-c3ccncc3)nc(-c3ccccc3)n2)CC1	0.3	-0.2	-33.1	-1.4
COc1ccc(CCNc2nc(-c3ccc(OC)nc3)nc3c2ncn3-c2ccsc2)cc1	-0.3	0.0	-7.0	46.1*
O=C(O)c1ccc(NCCSCc2ccccc2)c([N+](=O)[O-])c1	0.4	0.0	-4.8	35.2*
COc1cc(C(=O)Nc2ccc(Oc3ccc(Cl)cc3)cc2)cc(OC)c1OC	0.3	-0.2	18.0	-9.0
O=C(Cn1cnc2ccccc21)Nc1ccc(SC(F)F)cc1	1.2	0.1	6.5	34.4*
O=C(O)c1cccnc1Nc1ccc([N+](=O)[O-])cc1	-5.7	-0.1	20.9	35.9*
O=C(NCCc1ccc(Cl)cc1)c1cnc(N2CCCC2)nc1	1.0	0.0	-10.8	-8.9
CN(C)c1ccc(C2OCC3(CO2)SC(=O)NC3=O)cc1 (stereo unspecified)	-1.1	4.9*	10.8	11.5
Cc1cc(C)nc(-c2cccc3c2OC(CNC(=O)/C=C/c2ccncc2)C3)n1 (stereo unspecified)	-0.6	-0.2	-15.9	-5.2
COc1cc(/C=N/Nc2ncnc(N)c2[N+](=O)[O-])ccc1O	-9.9	-0.6	9.7	34.0*
O=[N+]([O-])c1ccc(C(O)CN2CCc3ccccc32)cc1 (stereo unspecified)	-1.2	-0.1	-1.2	-0.3
O=[N+]([O-])c1cc(CN2CCC(c3ccccc3)C2)c(O)c2ncccc12 (stereo unspecified)	1.7	-0.9	55.4*	32.1*
CCC(C)C1N=C2c3ccccc3N=C(SCC(=O)c3ccc(O)c(O)c3)N2C1=O (stereo unspecified)	-0.2	-0.5	60.9*	-0.5
C[C@@H](O)[C@@H]1NC(=O)[C@H]2CN(C(=O)c3cc(F)c(F)cc3F)CCN2C1=O	-1.4	0.9	15.6	-2.9
CC(C)(C)c1cc(CC(=O)O)c2c(c1)C(C)(C)CC2	-1.9	0.7	7.3	47.9*
c1ccc(Nc2nc(NCC3CCCO3)c3ccccc3n2)cc1 (stereo unspecified)	0.5	-0.2	2.2	46.4*
Cc1ccc2nc(-c3ccc(NC(=O)CSc4nnc(N)s4)cc3)sc2c1	-2.1	-0.1	-6.9	58.8*
O=C(Nn1c(C2CC2)nc2cc(Cl)ccc2c1=O)c1ccccc1	0.2	0.1	2.0	53.2*
COCCNC(=O)C(C)OC(=O)c1cccs1 (stereo unspecified)	0.1	-0.1	-1.6	6.6
COc1ccc(O)c(/C=N/NC(=O)c2ccccc2O)c1	1.3	0.6	43.2	65.4*
CCOC(=O)CCN(Cc1ccc(F)cc1)S(=O)(=O)c1ccc(Br)cc1	0.5	-0.1	3.4	-0.5
O=C(O)c1ccc(N2C(=O)c3ccc(Oc4ccc([N+](=O)[O-])cc4)cc3C2=O)cc1[N+](=O)[O-]	-0.3	2.5*	-9.7	2.9

Screening data (PubChem BioAssay)
